Reference: PubChem BioAssay (NCI)
About 83,000 compounds went through this panel and 20% of them were active in at least one assay; those are over-represented in the sample as a whole.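 Treatment: one concentration, 48 hours, 96-well format. Scoring: percent growth, with anything below 10 considered active.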 Activity calls are given as the source filed them.

What follows are compounds tested on HL-60(TB) leukemia (assay: NCI-60 one-dose screen, 48 h (100 = growth as untreated, 0 = no growth, -100 = all killed)). Conditions: 10 µM unless noted.

| SMILES | growth |
| --- | --- |
| O=C(NC1CCCC1)c1ccc(N2CCC(NCc3cccc(C(F)(F)F)c3)CC2)cc1 | 66.5% (inactive) |
| O=C(COc1ccc(Cl)cc1Cl)N1N=C(c2ccc(Cl)cc2Cl)CC1(O)c1cc(F)c(Cl)cc1Cl (stereo not given) | -97.5% (active) |
| CCCCCCCC/C=C\CCCCCCCC(=O)OCCCCCC | 93.6% (inactive) |
| C#Cc1ccc(-n2c(/C=C/c3ccc(O)c(OC)c3)nc3ncccc3c2=O)cc1 | 84.7% (inactive) |
| Cc1nc2sc(C(=O)Nc3cccc4ncccc34)c(N)c2cc1C(C)O (stereo not given) | 33% (inactive) |
| O=C(CSc1ccc(Cl)cc1)Nc1ccc(-c2nc3ccccc3s2)c(Cl)c1 | 63.4% (inactive) |
| FC(F)(F)c1ccc(-c2nc(-c3nc4cc(Cl)c(Cl)cc4[nH]3)c3ccccn23)cc1 | 104% (inactive) |
| CC1=CCC(OC(=O)C(C)(O)CCC(O)(C(=O)OC2(C)C=CC(O)(C(C)C)CC2)C(C)C)(C(C)C)CC1 (stereo not given) | 110% (inactive) |
| COc1cccc(N=Nc2cccc(OC)c2)c1 | 66.9% (inactive) |
| Cc1cnc(/C=N\NC(N)=S)c2cccc(N)c12 | -29.7% (active) |
| CCOC(=O)c1sc(-c2ccc(OS(=O)(=O)c3ccc(C(C)(C)C)cc3)c(C=O)c2)nc1C | 21.3% (inactive) |
| COc1ccc2c(c1)c(-c1noc(-c3cn(C)c4ncc(F)cc34)n1)cn2C | 84.6% (inactive) |
| O=C(NC1CCOCC1)c1ccc2c(c1)CN(c1ncc(Cc3cccc(-n4cccn4)c3)s1)CC2 | 68.7% (inactive) |
| COc1cccc(-c2cc(C(=O)Nc3ccc(/C=C/c4ccc(OC5CCN(C)CC5)cc4)cc3)ccc2OC)c1 | 9.98% (active) |
| CC12CCC(O)CC1=CCC1C2CCC2(C)C3=NN=CC3CC12 (stereo not given) | 103% (inactive) |
| CCN(CC)c1ccc2cc(C(Nc3ccc(Br)c(C(F)(F)F)c3)c3nnnn3C(C)(C)C)c(=O)oc2c1 (stereo not given) | 93% (inactive) |
| Nc1ccn(C2O[C@H](CO)[C@@H](O)[C@H]2O)c(=O)n1 (stereo not given in full) | 99.7% (inactive) |
| COc1ccc(CNC(=O)C(O)C(Cc2ccccc2)NC(=O)c2[nH]c3ccccc3c(=O)c2C)cc1OC (stereo not given) | 97.3% (inactive) |
| O=C(NCCO)Nc1ccc(-c2nc(N3CCOCC3)c3cccn3n2)cc1 | 24.2% (inactive) |
| CNCc1cccc2c1OCCOCCOCCC(C)S(=O)(=O)c1ccc(cc1)-c1cnc(N)c(n1)C(=O)N2 (stereo not given) | -34.8% (active) |

| SMILES | growth |
| --- | --- |
| Brc1ccc(-c2nn(-c3ccccc3)cc2-c2nn[nH]n2)s1 | 103% (inactive) |
| CC(C)CC1C(=O)N2CCC[C@H]2C2(O)O[C@](NC(=O)C3C=C4c5cccc6[nH]c(Br)c(c56)C[C@H]4N(C)C3)(C(C)C)C(=O)N12 (stereo not given in full) | 1.92% (active) |
| CCCCCOC(=O)c1cccc(NC(=O)CN(CC)CC)c1 | 101% (inactive) |
| COc1cc2c(cc1OCCCCN1CCN(C(=S)SCCC(C#N)(c3ccccc3)c3ccccc3)CC1)N=C[C@@H]1CCCN1C2=O | -40.8% (active) |
| c1cc(OCCN2CCCCC2)cc(-c2n[nH]c3ccc(-c4ncn[nH]4)cc23)c1 | 39% (inactive) |
| CCN1C(=O)N(CC)C2C1N=C(SC)N2/N=C/C=C/c1ccccc1OC (stereo not given) | -13.4% (active) |
| CCN=c1sc2c(n1NC(=O)c1cc3ccc1CCc1ccc(cc1)CC3)C(=O)c1ccccc1C2=O | -18.3% (active) |
| CCN(CC)c1nc(SCC(=O)Nc2nc3ccc(C)cc3s2)nc(-c2ccccc2)c1C#N | 96.5% (inactive) |
| Clc1ccc2sc(-c3ccccc3)nc2c1 | 86.2% (inactive) |
| NC(=O)c1ncn(C2OC(CO)C(O)C2O)n1 (stereo not given) | 83.1% (inactive) |
| COc1cccc(-c2nn(-c3ccccc3)cc2-c2ccnc(NCCNS(=O)(=O)c3ccc(C(F)(F)F)cc3)c2)c1 | -20.9% (active) |
| S=C(SSC(=S)N(c1ccccc1)c1ccccc1)N(c1ccccc1)c1ccccc1 | 85.1% (inactive) |
| CCOC(=O)Nc1ccc(-c2ccc3c(c2)NC(=O)/C3=C\c2ccc[nH]2)cc1 | 98.5% (inactive) |
| Cc1ccc(Cl)cc1Nc1nc(C(F)(F)F)ccc1C(=O)N/N=C/c1cccnc1 | 3.36% (active) |
| CCCCCc1ccc(S(=O)(=O)Nc2cc(-c3csc(NC(C)=O)n3)ccc2N2CCN(C)CC2)cc1 | -61.7% (active) |
| COc1cccc(C2C(C#N)=C(N)Oc3cc(OC)ccc32)c1 (stereo not given) | -32.2% (active) |
| COC12C=C/C(=C(/C(=O)OCc3ccncn3)C(=O)CCCCCCCCC3(OC)C=C/C(=C(/C(=O)OCc4ccncn4)C(=O)CCCCCCCC1)O3)O2 | -17.1% (active) |
| CCOC(=O)C(c1ccccc1)N1C(=O)c2ccccc2C1=O (stereo not given) | 115% (inactive) |
| CCOC(=O)n1cc(-c2nonc2-c2cn(C)c3ncccc23)c2ccccc21 | 84.7% (inactive) |
| O=c1cc(NC2CCN(CCCc3ccccc3)CC2)c2cc(Cl)ccc2o1 | -7.02% (active) |
